Source: PubChem BioAssay (several laboratories)
Hits are enriched below; roughly 0.83% of the tested compounds scored in any of these assays.
LRH-1 inv ag = LRH-1 (NR5A2) inverse agonists, primary screen, cell-based, luminescence, HEK293T, StAR-luciferase reporter; inhibition, % at 3.6 µM; Nuclear receptor subfamily 5 group A member 2 (Homo sapiens), O00482; AID 602396, 2012; 360,000 tested, 0.13% active; LRH-1 transfected, 24 h;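 active means inhibition above the mean inhibition of all tested compounds plus 3 SD, cut at about 73% in these data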
Gli-Sufu block = Gli-Sufu pathway antagonists, primary screen, luciferase luminescence, Sufu-KO-LIGHT cells, uHTS; Sufu-KO-LIGHT fibroblasts, Gli luciferase reporter luminescence; AID 588413, 2011; 340,000 tested, 0.74% active; inhibition, % at 5 µM;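 active means inhibition above about 55%, limit read from the data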
NCOA2 inhibitor = inhibition of GAL4-SRC2 driven luciferase reporter, primary screen, SRC2 inhibitor project, cell-based, luminescence; 370,000 tested, 0.17% active; inhibition, % at 9 µM; HEK293 GAL4-SRC2 luciferase reporter;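 active means inhibition above the mean inhibition of all tested compounds plus 3 SD, set per campaign, cut at about 52% in these data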
NCOA3 inh = SRC3 coactivator transcriptional activity inhibitors, primary screen, cell-based, luminescence | HEK293 GAL4-SRC3 luciferase reporter | inhibition, % at 3.6 µM | 360,000 tested, 0.17% active | AID 588352, 2011;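 active means inhibition above a per-campaign cutoff, the mean of all compounds plus 3 SD, cut at about 60% in these data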;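 further: higher means less SRC3-driven luciferase light from the GAL4 reporter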
Target sequence (Q9Y6Q9 whole entry, looked up, the tested form may be a part): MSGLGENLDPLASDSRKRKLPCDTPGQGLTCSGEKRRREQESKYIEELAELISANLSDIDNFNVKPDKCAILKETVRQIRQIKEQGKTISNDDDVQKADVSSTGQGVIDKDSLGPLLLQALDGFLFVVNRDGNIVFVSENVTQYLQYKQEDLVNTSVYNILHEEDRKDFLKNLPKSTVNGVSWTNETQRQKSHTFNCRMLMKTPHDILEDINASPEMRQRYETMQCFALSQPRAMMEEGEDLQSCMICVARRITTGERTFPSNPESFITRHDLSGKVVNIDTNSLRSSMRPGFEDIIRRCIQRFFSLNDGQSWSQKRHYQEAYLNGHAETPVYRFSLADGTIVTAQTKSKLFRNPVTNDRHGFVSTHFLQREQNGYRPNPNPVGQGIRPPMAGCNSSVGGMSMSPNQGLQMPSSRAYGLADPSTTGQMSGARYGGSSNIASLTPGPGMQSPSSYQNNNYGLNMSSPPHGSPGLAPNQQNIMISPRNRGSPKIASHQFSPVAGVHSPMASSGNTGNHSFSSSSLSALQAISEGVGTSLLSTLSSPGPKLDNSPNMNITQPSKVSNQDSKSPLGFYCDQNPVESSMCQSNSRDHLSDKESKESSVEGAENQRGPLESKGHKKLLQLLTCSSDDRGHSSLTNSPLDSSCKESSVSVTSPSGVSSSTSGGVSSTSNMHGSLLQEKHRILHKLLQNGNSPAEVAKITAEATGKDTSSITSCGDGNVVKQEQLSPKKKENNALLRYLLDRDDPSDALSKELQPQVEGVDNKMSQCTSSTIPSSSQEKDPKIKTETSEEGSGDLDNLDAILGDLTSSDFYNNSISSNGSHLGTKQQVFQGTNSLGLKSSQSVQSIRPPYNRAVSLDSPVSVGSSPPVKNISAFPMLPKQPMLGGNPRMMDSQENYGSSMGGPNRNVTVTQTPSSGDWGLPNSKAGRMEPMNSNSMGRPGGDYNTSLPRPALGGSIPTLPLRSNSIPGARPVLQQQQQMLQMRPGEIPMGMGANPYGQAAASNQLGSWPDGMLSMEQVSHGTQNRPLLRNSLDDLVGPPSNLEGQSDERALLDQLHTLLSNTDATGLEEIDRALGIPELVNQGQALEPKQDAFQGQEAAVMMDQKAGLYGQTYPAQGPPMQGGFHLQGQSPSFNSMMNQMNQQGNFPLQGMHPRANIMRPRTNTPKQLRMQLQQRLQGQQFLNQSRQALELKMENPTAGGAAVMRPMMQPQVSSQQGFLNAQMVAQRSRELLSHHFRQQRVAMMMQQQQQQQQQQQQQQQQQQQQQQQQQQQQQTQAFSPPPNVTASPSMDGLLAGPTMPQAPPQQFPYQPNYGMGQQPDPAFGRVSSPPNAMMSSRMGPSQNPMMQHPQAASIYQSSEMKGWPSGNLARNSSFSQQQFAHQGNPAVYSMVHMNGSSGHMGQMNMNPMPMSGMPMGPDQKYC
NCOA1 inh = SRC1 coactivator transcriptional activity inhibitors, primary screen, cell-based, luminescence | HEK293 GAL4-SRC1 luciferase reporter | 360,000 tested, 0.12% active | AID 588354, 2011 | inhibition, % at 3.6 µM | Nuclear receptor coactivator 1 (Homo sapiens), Q15788;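 active means inhibition above the campaign mean plus 3 SD, with each screening campaign given its own cutoff, cut at about 60% in these data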
Gli-Sufu confirm = Gli-SUFU pathway antagonists, confirmation, single concentration, luciferase luminescence, Sufu-KO-LIGHT cells | shares compounds with Gli-Sufu block | 2,500 tested, 40% active | inhibition, % at 5 µM | AID 602428, 2012 | Gli luciferase reporter;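 active means mean inhibition at 5 µM reaching about 45%, limit read from the data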
SufuKO cytotox = cytotoxicity in Sufu-KO-LIGHT cells, confirmation, cytotoxicity control for Gli-SUFU antagonist project, cell-based, ATP luminescence, single concentration. shares compounds with Gli-Sufu block. cytotoxicity, % at 5 µM. 2,500 tested, 32% active;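 active means mean cytotoxicity at 5 µM above about 25%, limit read from the data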;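 further: cells exposed to compound overnight for roughly 16 to 18 hours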
Wnt3a counter = Wnt3a reporter signal inhibition, confirmation, counter-screen for Gli-SUFU antagonist project, Wnt-LIGHT cells, luminescence, single concentration; shares compounds with Gli-Sufu block; Wnt3a-driven luciferase reporter; inhibition, % at 6.25 µM; 2,500 tested, 20% active;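 active means mean inhibition above about 25%, limit read from the data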
Of the large screens only hits and unclear results are named; the others gave an inactive call (follow-up assays come after a bar, where shown).

Clc1ccccc1-c1nnc2sc(CCc3ccccc3)nn12	none
Fc1ccc(NCc2nnc(SCc3ccccc3)o2)cc1	none
CCN(CC)C(=O)c1oc2ccc(S(=O)(=O)N3CC(C)CC(C)C3)cc2c1C (stereo not drawn)	Gli-Sufu block 63 | Gli-Sufu confirm 62 | SufuKO cytotox inactive | Wnt3a counter 44
Cc1ccc(C(=O)N2CCOCC2)cc1[N+](=O)[O-]	none
O=C1NCCN1Cc1ccc(Cl)cc1	none | Gli-Sufu confirm inactive | SufuKO cytotox inactive | Wnt3a counter inactive
CC1=NN(c2nc3ccccc3[nH]2)C(=O)/C1=C/N(C)C	none (no result: NCOA2 inhibitor)
C=CCSc1nnc(NC(=O)c2cccc(S(=O)(=O)N(C)c3ccccc3)c2)s1	Gli-Sufu block 74 | Gli-Sufu confirm inactive | SufuKO cytotox inactive | Wnt3a counter inactive
Cc1nc2ccc(NS(=O)(=O)c3ccc(F)c(C)c3)cc2[nH]1	Gli-Sufu block 61.5 | Gli-Sufu confirm 49.3 | SufuKO cytotox inactive | Wnt3a counter 27.4
CC1CCC(C(C)C)C(OC(=O)C[n+]2cccc(C(N)=O)c2)C1 (stereo not drawn)	none
COC(=O)C1CN(Cc2cn(Cc3ccc(Cl)cc3)nn2)CCS(=O)(=O)N1Cc1ccccc1 (stereo not drawn)	none (no result: LRH-1 inv ag, Gli-Sufu block, NCOA3 inh, NCOA1 inh)
O=C(Nc1ccccc1O)c1nc(Cl)ccc1Cl	none | Gli-Sufu confirm inactive | SufuKO cytotox inactive | Wnt3a counter inactive
CCOC(=O)[C@@]12CCC3=C1N(CCC3)C(=O)[C@H](CC(=O)NCc1ccc(C)o1)C2	none (no result: LRH-1 inv ag, Gli-Sufu block, NCOA3 inh, NCOA1 inh)
CCn1cc(CNC(=O)C2CCC(=O)N(Cc3ccccc3F)C2)cn1 (stereo not drawn)	none | Gli-Sufu confirm inactive | SufuKO cytotox inactive | Wnt3a counter inactive
COC(=O)[C@]12C[C@H](CC(=O)N3CCOCC3)C(=O)N(Cc3cccc4ccccc34)C1=C[C@H](C(C)C)O[C@@H]2C1CC1	none (no result: LRH-1 inv ag, Gli-Sufu block, NCOA3 inh, NCOA1 inh)
Cc1ccc(-n2c(SCC(=O)Nc3ccc4c(c3)OCCO4)nnc2-c2cnccn2)cc1	none (no result: LRH-1 inv ag, Gli-Sufu block, NCOA3 inh, NCOA1 inh)
CC1=C(C(=O)OC(C)C)C(c2ccccc2)NC(=O)N1C (stereo not drawn)	Gli-Sufu block 57 | Gli-Sufu confirm inactive | SufuKO cytotox inactive | Wnt3a counter inactive
C=Cn1cc[n+](CC(=O)c2ccc(-c3ccccc3)cc2)c1	none | Gli-Sufu confirm inactive | SufuKO cytotox inactive | Wnt3a counter inactive
CC(CCCC(C)(C)O)NC(=O)c1cc(COc2ccc3ncccc3c2)on1 (stereo not drawn)	none | Gli-Sufu confirm 56 | SufuKO cytotox inactive | Wnt3a counter 31
COc1ccc(/C=C/C(Cc2cccc(C(C)=O)c2)c2ccc(C)cc2)cc1 (stereo not drawn)	none (no result: LRH-1 inv ag, Gli-Sufu block, NCOA3 inh, NCOA1 inh)
O=c1c2cc3cc(Cl)ccc3nc2ncn1N1CCCCC1	none (no result: LRH-1 inv ag, Gli-Sufu block, NCOA3 inh, NCOA1 inh)
O=C(Nc1cccc(NC(=O)c2ccco2)c1)c1ccccc1	none | Gli-Sufu confirm inactive | SufuKO cytotox inactive | Wnt3a counter inactive
O=C(COc1cc2oc(=O)cc(-c3ccccc3)c2cc1Cl)NCc1ccccn1	none | Gli-Sufu confirm inactive | SufuKO cytotox inactive | Wnt3a counter inactive
COP(=O)(CC(=O)OC(C)(C)C)C(CC(C)C)NC(=O)OCc1ccccc1 (stereo not drawn)	none (no result: LRH-1 inv ag, Gli-Sufu block, NCOA3 inh, NCOA1 inh)
NC(=O)C1CCN(C2=C(NS(=O)(=O)c3ccc(Br)cc3)C(=O)c3ccccc3C2=O)CC1	none
Cc1ccc(-c2nnc(SCC(=O)Nc3ccc(Oc4ccccc4)cc3)n2-c2ccc(Cl)cc2)cc1	none (no result: LRH-1 inv ag, Gli-Sufu block, NCOA3 inh, NCOA1 inh)
CC(C)CN1C(=O)C[C@@]2(C(=O)N(C)c3ccc(NS(=O)(=O)C4CC4)cc32)C1c1ccccc1 (stereo partly drawn)	none (no result: LRH-1 inv ag, Gli-Sufu block, NCOA3 inh, NCOA1 inh)
COC(=O)CCC(=O)N(C)CC1CCCN(CCc2cccc(C(F)(F)F)c2)C1 (stereo not drawn)	Gli-Sufu block 56.2 | Gli-Sufu confirm inactive | SufuKO cytotox inactive | Wnt3a counter inactive
CC1(C)CC(=O)C2=C(C1)OC(c1ccc(O)cc1)C(C#N)=C2N (stereo not drawn)	none | Gli-Sufu confirm inactive | SufuKO cytotox inactive | Wnt3a counter inactive
CCOC(=O)C1CCN(C(=O)CCc2c(C)nc3cc(-c4ccccc4)nn3c2C)CC1	none
O=S1(=O)c2c(cccc2N2CCSCC2)Oc2ccccc2CN1Cc1cn(Cc2ccc(C(F)(F)F)cc2)nn1	none (no result: LRH-1 inv ag, Gli-Sufu block, NCOA3 inh, NCOA1 inh)
Cc1ccc2c(c1)N(CCCC(=O)NCc1cccs1)C(=O)CO2	none (no result: LRH-1 inv ag, Gli-Sufu block, NCOA3 inh, NCOA1 inh)
Cc1ccc(N(CC(=O)NC2CCCCC2)S(=O)(=O)c2c(C)noc2C)cc1	none | Gli-Sufu confirm inactive | SufuKO cytotox inactive | Wnt3a counter inactive
COc1cc(CCC(=O)Nc2ccc(C)c(S(=O)(=O)N3CCCCCC3)c2)cc(OC)c1OC	none | Gli-Sufu confirm inactive | SufuKO cytotox inactive | Wnt3a counter inactive
O=C(Nc1ccc(Oc2cccc3ccccc23)cc1)c1ccco1	Gli-Sufu block 97 | Gli-Sufu confirm inactive | SufuKO cytotox inactive | Wnt3a counter inactive
COCC1CCCCN1C(=O)c1cc(COc2ccc3ncccc3c2)on1 (stereo not drawn)	Gli-Sufu block 72 | Gli-Sufu confirm 59 | SufuKO cytotox inactive | Wnt3a counter 34
COC(=O)[C@]1(CNS(=O)(=O)C2CC2)CC(=O)N(C)[C@@H]1c1ccccc1	none (no result: LRH-1 inv ag, Gli-Sufu block, NCOA3 inh, NCOA1 inh)
CSc1cccc(NS(=O)(=O)c2ccc3c(c2)CCN3C(C)=O)c1	Gli-Sufu block 71 | Gli-Sufu confirm 60 | SufuKO cytotox 30 | Wnt3a counter 27
O=C(NCc1ccc2c(c1)OCO2)c1nc(Cn2cc([N+](=O)[O-])cn2)no1	none | Gli-Sufu confirm inactive | SufuKO cytotox inactive | Wnt3a counter inactive
CC1CCCN(c2ncnc3c2cnn3-c2ccc(Cl)cc2)C1 (stereo not drawn)	LRH-1 inv ag 92, Gli-Sufu block 81, NCOA2 inhibitor 83, NCOA3 inh 88, NCOA1 inh 87 | Gli-Sufu confirm 92 | SufuKO cytotox 67 | Wnt3a counter 106
CC(C)C[C@@H]1COc2cccc(F)c2S(=O)(=O)N1C	none (no result: LRH-1 inv ag, Gli-Sufu block, NCOA3 inh, NCOA1 inh)
CN(Cc1ccccc1)S(=O)(=O)c1cccc(C(=O)OCc2cccc([N+](=O)[O-])c2)c1	none (no result: LRH-1 inv ag, Gli-Sufu block, NCOA3 inh, NCOA1 inh)
Cc1ccc2c(c1)nnn2C1CCN(S(=O)(=O)c2ccc(C(=O)O)cc2)CC1	none
Cc1cc(C)cc(NC(=O)C2CCC(CNC(=O)[C@@H]3Cc4ccccc4CN3)CC2)c1 (stereo partly drawn)	Gli-Sufu block 56.9 | Gli-Sufu confirm inactive | SufuKO cytotox inactive | Wnt3a counter inactive
